This excerpt belongs to a sample that is enriched for hits.
LmPK inhibitor: inhibitors of Leishmania mexicana pyruvate kinase. Q27686. purified LmPK, Kinase-Glo ATP luminescence, 1 h. Potency, µM (doses to about 57.5 µM), usual class: inhibitors. 290,000 tested, 0.37% active. AID 1721
Target sequence (Q27686 whole entry, looked up): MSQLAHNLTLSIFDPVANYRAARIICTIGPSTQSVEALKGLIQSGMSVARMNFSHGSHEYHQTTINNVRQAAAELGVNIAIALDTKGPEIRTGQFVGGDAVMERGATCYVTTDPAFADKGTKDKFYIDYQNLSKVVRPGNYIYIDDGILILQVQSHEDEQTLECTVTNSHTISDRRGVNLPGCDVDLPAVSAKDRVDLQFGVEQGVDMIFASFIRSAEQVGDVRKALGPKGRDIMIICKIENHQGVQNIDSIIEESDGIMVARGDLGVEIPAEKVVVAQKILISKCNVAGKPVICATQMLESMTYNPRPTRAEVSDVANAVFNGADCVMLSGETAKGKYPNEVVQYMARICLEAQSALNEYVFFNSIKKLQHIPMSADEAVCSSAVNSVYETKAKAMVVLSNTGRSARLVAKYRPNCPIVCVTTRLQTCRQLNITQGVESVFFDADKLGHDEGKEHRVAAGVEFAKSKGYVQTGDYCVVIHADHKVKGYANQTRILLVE
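Purified LmPK (0.1 nM) converted ADP (0.1 mM) to ATP with PEP (0.5 mM) in imidazole buffer pH 7.2 with KCl and MgCl2, 1 h at room temperature. ATP was read by Kinase-Glo luminescence; data normalized to uninhibited and no-enzyme controls.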
Cycloheximide cs: counter-screen for Shiga toxin inhibitors: cycloheximide protein synthesis inhibition; cell reporter, cycloheximide protein synthesis inhibition counterscreen; 300,000 tested, 12% active; max response, %; in the data active = max response mostly above about 13%, no sharp cut-off; inactive = mostly below about 14%; note: read at 38.3 µM for the half of the compounds with a filed dose
Shiga inhibitor: inhibitors of Shiga toxin in Vero cells; Vero cells, Shiga toxin protein synthesis inhibition reporter; inhibition, % at 38.7 µM; 290,000 tested, 9.2% active; AID 2315; in the data active = inhibition mostly above about 28%, no sharp cut-off; inactive = mostly below about 43%
Sm TGR inh: inhibitors of Schistosoma mansoni thioredoxin glutathione reductase | Q962Y6 | purified TGR, DTNB reduction, TNB absorbance 405 nm | Potency, µM (highest dose often 114 µM), hits mostly inhibitors | 360,000 tested, 3% active; note: nearly all actives have a fitted effect of over 60% in size
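Kinetic colorimetric format: TGR-catalysed, NADPH-driven DTNB reduction monitored via TNB absorbance. Enzyme dispensed at 20 nM; compound exposure 15 min at room temperature before reaction start.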
Giardia FBPA inh: inhibitors of Giardia lamblia fructose-1,6-bisphosphate aldolase | Potency, µM (doses to about 59.6 µM), actives largely listed as inhibitors | 290,000 tested, 0.71% active | purified Giardia FBPA; note: nearly all actives have a fitted effect of over 55% in size
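Giardia FBPA (40 nM reagent) was preincubated 10 min at RT with compound (up to 57.5 uM final), then substrate plus GAPDH/TPI/NAD/arsenate coupling system with diaphorase/resazurin was added; resorufin fluorescence (525/598 nm) was read after 20 min.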
TbPYK inhibitor: T. brucei pyruvate kinase inhibition | Q57TT1 | AID 624173 | Potency, µM (highest dose often 76.8 µM), hits mostly inhibitors | TbPYK enzyme, Kinase-Glo Plus ATP luminescence, 45 min | 410,000 tested, 0.12% active; note: nearly all actives have a fitted effect of over 50% in size
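TbPYK + substrate in 50 mM TEA pH 7.2, 100 mM KCl, 10 mM MgCl2, 0.05% BSA, 0.01% Tween-20; cpd pinned; ADP 130 uM final; 45 min RT; Kinase-Glo Plus 10 min; luminescence endpoint.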
A number is an active result; [ ] = another dose, or the depositor's remark. Unless noted, calls come from the whole dose curve; as a rule, active = well fitted curve in the direction sought with a large enough effect; inconclusive = small, poorly fitted or top-dose-only effect, or another doubt; inactive = no such curve, though single readings can be large; an effect the other way counts as inactive or inconclusive.

CC1(C)CC(=NNC(=O)c2n[nH]c3c2CCC3)CC(C)(C)N1 was read as LmPK inhibitor inactive, Cycloheximide cs inactive, Shiga inhibitor inactive, Sm TGR inh inactive, Giardia FBPA inh inactive and TbPYK inhibitor inactive.
Screening CCCOc1ccc(NC(=O)CC2C(=O)N(c3cccc(OC)c3)C(=O)N2CCc2ccncc2)cc1 (stereo not given) returned Sm TGR inh inactive and TbPYK inhibitor inactive.
For CSc1cccc(NC(=O)Cn2cccc2)c1 the results were LmPK inhibitor inactive, Cycloheximide cs inactive, Shiga inhibitor inactive, Sm TGR inh inactive, Giardia FBPA inh inactive and TbPYK inhibitor inactive.
O=C(Cc1ccccc1)NCC(=O)N1CCCCC1 was read as LmPK inhibitor inactive, Cycloheximide cs inactive, Shiga inhibitor inactive, Sm TGR inh inactive, Giardia FBPA inh inactive and TbPYK inhibitor inactive.
Cc1cc(N)n2ncc(-c3ccccc3)c2n1 was read as LmPK inhibitor inactive, Cycloheximide cs 58, Shiga inhibitor 72, Sm TGR inh inactive, Giardia FBPA inh inactive and TbPYK inhibitor inactive.
For CC1(C)CC(=O)C=C(NNC(=O)c2ccccc2)C1 the results were LmPK inhibitor inactive, Cycloheximide cs 24.2, Shiga inhibitor active, Sm TGR inh inactive, Giardia FBPA inh inactive and TbPYK inhibitor inactive.
Screening Cc1cccc2c1NC1(CCCC1)CC2C (stereo not given) returned LmPK inhibitor inactive, Cycloheximide cs inactive, Shiga inhibitor inactive, Sm TGR inh inconclusive, Giardia FBPA inh inactive and TbPYK inhibitor inactive.
COc1ccc(C(=O)CNc2ccccc2C#N)cc1 was read as LmPK inhibitor inactive, Cycloheximide cs 28, Shiga inhibitor 76, Sm TGR inh inactive, Giardia FBPA inh inactive and TbPYK inhibitor inactive.
COc1cccc(NC(=O)c2nn(-c3ccc(C)cc3)c(=O)n(C)c2=O)c1 was read as Sm TGR inh inactive and TbPYK inhibitor inactive.
For COc1cccc(-c2cn3c(n2)sc2cc(C(=O)NCCc4ccc(OC)c(OC)c4)ccc23)c1 the results were Sm TGR inh inactive and TbPYK inhibitor inactive.
`Cc1ccc(CCC(=O)Nc2cc(Cl)ccc2Cl)o1` gave LmPK inhibitor inactive, Cycloheximide cs inactive, Shiga inhibitor inactive, Sm TGR inh inactive, Giardia FBPA inh inactive and TbPYK inhibitor inactive.
For O=C1NCCSC1c1ccccc1 (stereo not given) the results were TbPYK inhibitor inactive.
CCCSc1nnc2c(n1)OC(c1sccc1C)Nc1ccccc1-2 (stereo not given) was read as Cycloheximide cs 41, Shiga inhibitor 66, Sm TGR inh inactive and TbPYK inhibitor inactive.
`CC1CC(C)CN(C(C(=O)NC2CCCCC2)c2cc3ccccc3o2)C1` (stereo not given) gave TbPYK inhibitor inactive.
Screening O=c1c2sc3ccccc3c2n(Cc2cccc(Cl)c2)c(=O)n1Cc1ccc(F)cc1 returned Sm TGR inh inactive and TbPYK inhibitor inactive.
O=C1C[C@H]2[C@H](CO)[C@@H](OC(=O)c3ccc(-c4ccccc4)cc3)C[C@H]2O1 was read as LmPK inhibitor inactive, Cycloheximide cs 50, Shiga inhibitor 109, Sm TGR inh inconclusive, Giardia FBPA inh inactive and TbPYK inhibitor inactive.
CCc1nnc(NC(=O)C(C)Sc2ccccc2)s1 (stereo not given) was read as LmPK inhibitor inactive, Cycloheximide cs inactive, Shiga inhibitor inactive, Sm TGR inh inactive, Giardia FBPA inh inactive and TbPYK inhibitor inactive.
Cc1ccc(Cl)cc1NC(=O)NCc1ccccn1 was read as LmPK inhibitor inactive, Cycloheximide cs inactive, Shiga inhibitor inactive, Sm TGR inh inactive, Giardia FBPA inh inactive and TbPYK inhibitor inactive.
COc1ccc(-c2cc(-c3ccc4c(c3)NC(=O)CO4)nc3c2COc2ccc(F)cc2-3)cc1 was read as Sm TGR inh inactive and TbPYK inhibitor inactive.
For COc1cccc(NC(=O)C(=O)NCCCn2ccnc2)c1 the results were LmPK inhibitor inactive, Cycloheximide cs 34, Shiga inhibitor inactive, Sm TGR inh inactive, Giardia FBPA inh inactive and TbPYK inhibitor inactive.
`Cc1cccc(Nc2ncnc3ccccc23)c1` gave LmPK inhibitor inactive, Cycloheximide cs 34.5, Shiga inhibitor inactive, Sm TGR inh inactive, Giardia FBPA inh inactive and TbPYK inhibitor inactive.
`COc1ccc(C(=O)Nc2cccc(C(C)=O)c2)c(OC)c1OC` gave LmPK inhibitor inactive, Cycloheximide cs 22, Shiga inhibitor 69, Sm TGR inh inactive, Giardia FBPA inh inactive and TbPYK inhibitor inactive.
Screening Cc1cccc(-c2cc3nc4c(c(N5CCC6(CC5)OCCO6)n3n2)CCCC4)c1 returned TbPYK inhibitor inactive.
Screening O=C(Nc1cc2nn(-c3ccccc3)nc2cc1Cl)c1ccco1 returned LmPK inhibitor inactive, Cycloheximide cs 21, Shiga inhibitor 47, Sm TGR inh inactive, Giardia FBPA inh inactive and TbPYK inhibitor inactive.
For Clc1ccccc1CO/N=C1\CCCc2nonc21 the results were LmPK inhibitor inactive, Cycloheximide cs 15, Shiga inhibitor inactive, Sm TGR inh inactive, Giardia FBPA inh inactive and TbPYK inhibitor inactive.
`Cc1ccccc1NC(=O)N1CCCC(c2nc(-c3ccc(C(C)C)cc3)no2)C1` (stereo not given) gave LmPK inhibitor inactive, Cycloheximide cs 26, Shiga inhibitor inactive, Sm TGR inh inactive, Giardia FBPA inh inactive and TbPYK inhibitor inactive.
`Cc1ccccc1-c1cncnc1NCc1ccccc1` gave Giardia FBPA inh inactive.
For O=C(CSCc1ccccc1)Nc1cc([N+](=O)[O-])ccc1F the results were LmPK inhibitor inactive, Cycloheximide cs inactive, Shiga inhibitor inactive, Sm TGR inh inactive, Giardia FBPA inh inactive and TbPYK inhibitor inactive.
`Fc1ccccc1NC(=S)Nc1ccc(CN2CCOCC2)cc1` gave LmPK inhibitor inactive, Cycloheximide cs 23, Shiga inhibitor 66, Sm TGR inh inactive, Giardia FBPA inh inactive and TbPYK inhibitor inactive.
For CCc1ccc(NC(=O)[C@H](Cc2c[nH]c3ccccc23)NC(=O)[C@@H]2Cc3ccccc3CN2)cc1 the results were LmPK inhibitor inactive, Cycloheximide cs inactive, Shiga inhibitor 28.3, Sm TGR inh inactive, Giardia FBPA inh inconclusive and TbPYK inhibitor inactive.
COC(=O)Cn1c(C(=O)N2CCCC2)cc2c1C[C@H]1CN(C(=O)c3ccccc3)[C@@](Cc3ccc(OC)cc3)(C(=O)OC)[C@@H]21 was read as TbPYK inhibitor inactive.
For O=C(Cc1ccccc1)Nc1ccc(NC(=O)c2ccco2)nc1 the results were LmPK inhibitor inactive, Cycloheximide cs 44.5, Shiga inhibitor 105.3, Sm TGR inh inactive, Giardia FBPA inh inactive and TbPYK inhibitor inactive.

Screening results from PubChem.
